# Source: the supplement of paper PMC6555819
# Legend:
# Assay in all cases: PBM binding z-score (relative to random genomic background probes); higher = stronger binding; sequences stand for … in GC…GCGATTGACAGCGTAGAATGAAGG
# [1] = test system: PPARg:RXRa DBDmut IVT, anti-RXR (DBD mutation: RXRa K156A/R161A, NR concentration 270 nM, RXRa partner concentration 90 nM)
# In short: (§1)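 Regression normalization was applied to scanned fluorescence from custom Agilent 4×180K protein-binding microarrays. Before scanning, arrays were incubated 1 h with ligand-free nuclear receptor dimers, and binding was detected with antibodies against each partner (one per run). Binding z-scores use the random background probes as reference.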
# [2] = test system: PPARg:RXRa IVT, anti-PPARg (NR concentration 270 nM, RXRa partner concentration 90 nM)
# In short: as §1
# [3] = test system: PPARg DBDmut:RXRa IVT, anti-PPARg (DBD mutation: PPARg1 K132A/R137A, NR concentration 270 nM, RXRa partner concentration 90 nM)
# In short: as §1
# [4] = test system: PPARg DBDmut IVT, anti-PPARg (DBD mutation: PPARg1 K132A/R137A, NR concentration 270 nM)
# In short: as §1
# [5] = test system: PPARg homodimer (NR concentration 180 nM)
# In short: as §1
# [6] = test system: PXR:RXRa (NR concentration 270 nM, RXRa partner concentration 90 nM)
# In short: as §1
# [7] = test system: PXR homodimer (NR concentration 270 nM)
# In short: as §1
# [8] = test system: RARa:RXR (NR concentration 270 nM, RXRa partner concentration 90 nM)
# In short: as §1
# [9] = test system: RARa homodimer (NR concentration 270 nM)
# In short: as §1
# [10] = test system: RARb:RXRa (NR concentration 270 nM, RXRa partner concentration 90 nM)
# In short: as §1
Sequence,PBM binding z-score [1],PBM binding z-score [2],PBM binding z-score [3],PBM binding z-score [4],PBM binding z-score [5],PBM binding z-score [6],PBM binding z-score [7],PBM binding z-score [8],PBM binding z-score [9],PBM binding z-score [10]
CCTTGCGGGTCAAGGTTATAGCACGGGTGGTACG,3.71,5.26,-0.0608,-0.506,2.01,2.93,0.309,3.7,0.296,3.82
GCTATTAGTTGATAGGGCAACCGAATGATTCTCG,0.375,0.394,-0.22,-0.757,0.294,-0.353,-0.032,0.0949,0.352,0.561
CCAGACAGGTGCGAAGGTAACTCAGCCTCGATTA,-0.128,-0.749,-1.66,-1.77,-0.207,-0.494,-0.385,-0.323,0.0972,-0.199
CCGAATGGGGCAAAGGTTACCATACTCAGTACGA,2.16,4.5,0.22,0.313,1.22,2.57,0.114,3.86,0.85,2.46
AGAATGAGGTTATACGTTGATCAGGGAAGAAAGT,2.33,2.33,1.31,1.24,1.05,1.18,0.411,1.69,0.556,1.44
TCGAGTAGGTCAGGGGCATTCAGAATGGCGTCGA,4.91,5.07,-0.408,-0.403,1.33,1.2,-0.323,1.44,-0.681,3.39
CCTTACGGGTCACCGACAGGTTATAGCATTTGGA,2.51,4.22,0.292,0.016,3.32,4.11,-0.087,5.27,0.277,4.52
CAAACTAGGTCACAGAGGTCAAAGCCCGTGCGTA,8.71,9.13,4.98,2.72,4.59,6.66,10.8,7.48,2.65,5.27
CCTATTGGGCCATTCAGAGGTCATTGATCATATG,2.6,2.48,0.246,0.228,1.37,4.71,2.54,4.7,0.541,3.28
GCTAGCAGGCCATTTTGGTCACTCAATGACGGGC,0.582,-0.122,-1.08,-1.4,-1.14,-0.775,-0.836,-0.995,-1.3,0.0531
ATACCAAGGTGATCGTGAGGTCGTTGAAACTAAC,0.647,1.34,0.138,0.0797,1.05,3.33,1.61,2.57,0.829,1.7
GCTATTAGTTGGAAGGGCAACCGAATGATTCTCG,-0.166,-0.0839,-0.592,-0.456,0.324,-0.247,-0.0418,-0.059,0.846,1.06
CCTACTGGGCCAAAGCTCATTGATTCCAATGCTC,4.44,3.69,-0.419,-0.625,-0.0929,-0.568,-0.291,-0.318,-0.841,-0.251
CAAACGAGGGCATGAGTTGATAGCAAATGCCGAT,2.71,2.88,0.524,-0.353,0.909,0.572,-0.0239,0.752,-0.274,2.24
ACTAGCAGGCCAAGTTTGGGGCACTCAAACAAAG,0.771,0.921,-0.182,-0.0456,-0.843,-0.333,-0.763,0.00988,-0.881,0.744
CGTCCAAGGTCATAGGAGGTCGGTGAAGACAGAT,2.55,3.51,-0.173,0.224,2.9,6.03,1.77,4.4,0.95,4.89
TGAATGAGGTTATAAGATGAGGGAACGTTGCAAA,1.09,1.5,0.967,0.169,0.684,0.72,-0.291,1.49,0.262,1.19
ACTATTAGTTGTGACGAGGGCAACCGATAGGTTG,0.298,0.518,0.938,1.19,0.35,0.597,-0.0621,0.536,0.293,1.06
GCTAGTTGGACAGTAAAAGGTCACACACCGGTCG,0.431,2.16,-0.417,-0.407,3.24,4.68,1.09,5.53,1.25,3.95
GGAACGAGGGCAAAGTTGATAGCATCTGTCGACG,3.97,4.32,0.506,-0.103,-0.0124,1.14,-0.0271,1.56,-0.075,2.37
ATCGAAAGGGCGACGAGGTGAGTATACACCGTTT,-0.129,0.9,0.582,0.302,0.304,0.264,0.172,0.542,0.176,1.74
CCTGGGAGGACAGAAGGTCAGAGCTGTCCGCTTT,-0.504,0.212,-1.2,-1.6,1.81,1.65,-0.162,2.16,0.121,3.35
TCATATAGGTAAAAGGTGAGAGTCGGTGTGGTAA,5.3,4.91,2.38,1.33,1.91,1.43,0.171,2.43,1.17,1.77
AGAATGAGGTTGTTAAGATCAGGGAATTGCGGTC,0.255,-0.103,-0.954,-0.016,0.112,0.362,0.179,0.0989,-0.0651,0.173
TCGAGTGGGTTAGTCGGGGCATTCAGCCAACATA,1.67,1.4,0.134,-0.527,0.359,0.291,0.241,0.255,0.0202,0.514

Sequence,PBM binding z-score [1],PBM binding z-score [2],PBM binding z-score [3],PBM binding z-score [4],PBM binding z-score [5],PBM binding z-score [6],PBM binding z-score [7],PBM binding z-score [8],PBM binding z-score [9],PBM binding z-score [10]
CCTTACGGGTCTCTGACAGGTTATAGCATTTGGA,0.625,-0.443,-0.515,-0.237,0.678,-0.13,-0.251,0.185,0.262,0.256
CCTCGGAGGACAACAGGAGGTCAGAGATGCCAGA,-0.0162,0.314,-0.377,-1.49,1.1,2.04,0.508,2.05,0.885,2.8
GCTGCTAGGTCAGGTTGGTCAGCTGACGGGTACG,2.92,2.16,0.00411,-0.207,1.24,0.407,-0.471,0.946,-0.516,3.17
TCTTGTAGATCAAGCACGTTAAGAAAGCCTGAGT,1.73,0.108,0.449,0.566,0.56,0.445,-0.148,0.501,-0.338,-0.035
CCGACTGGGGTAAAGGTTACCATACTCAGTACGA,3.8,5.39,0.251,0.0634,1.25,1.93,-0.316,3.23,0.475,2.02
ACTTACGGGTCAACGAGGTTATAGGACGCGTATA,3.03,4.18,1.47,0.791,2,5.08,2.36,5,1.18,4.41
AGTCAAAGTTCATCTACGTAACGTAAGATATGCT,0.41,2.74,1.46,1.88,2.94,4.96,4.87,3.51,1.69,4.85
TCATATAGGTACAGGTGAAAGTCGAACGATATGA,2.01,1.83,1.45,1.06,0.632,0.509,-0.0466,0.718,0.84,0.896
GGAAGGAGGGCAAAGTTGATAGCATCTGTCGACG,4.12,4.58,0.789,0.418,1.64,1.3,1.62,1.57,1.19,2.31
AGAATGAGGTTACCAAAGATCACGGAAACGCTTG,3.7,3.26,1.1,0.644,0.807,2.1,-0.253,2.3,0.0214,2.15
GCTCGGAGGACAATGTCAGAGCTTTGTCCGTAGA,-0.596,-0.513,-1.4,-0.198,-1.02,-0.494,-0.648,-0.772,-1.31,0.788
AATAGCAGGCCAAGTTTGGGTCACTCAAACAAAG,1.2,1.95,-0.692,-0.417,0.551,1.05,-0.42,1.79,-0.848,1.98
TATACCGGGTCAAAGGCCAGAGTACGAATGTCGA,2.58,5.47,0.885,1.2,2.12,3.61,0.647,4.89,0.935,3.88
ATACCAAGGTGAACGTGAGGTCGTTGATACTAAC,2.44,3.17,1.14,0.95,1.83,4.23,1.48,3.21,0.99,2.43
CCAAGTTGGTCAAGGTCACACACGCTATAGGTAC,2.97,3.8,0.633,0.94,3.54,4.6,4.77,4.56,1.99,4.27
TCTTGTAAATCAAAGGTTAAGAAAGCCGAAGCCT,1.48,1.25,0.212,0.506,1.05,1.42,-0.311,2.32,0.632,1.87
CAAACTAGGTCACCGGAAGGTGAAAGTCCGCATG,8.74,8.89,2.99,0.925,4.64,2.98,0.142,4.74,0.555,4.54
ATCTCAAGGTAAGACTCAGTTCAGTGAAGAACGC,0.2,0.426,0.753,0.498,0.782,1.47,1.54,0.694,1.1,0.614
ATCGCAAGGTCGAAGGTGAGTATACCCACCCGAA,-0.513,1.21,0.246,-0.257,0.231,1.89,-0.311,2.65,-0.621,2.41
ATATGTAGGTTAGCTGGGTTCATTCAGACTAGGC,6.03,6.16,1.92,2.15,2.07,6.34,7.23,2.56,1.06,1.35
CAGAGTAGGTTATGGGGCATTCAGGCAACGGTGA,3.95,4.66,1.11,0.548,1.69,0.233,0.246,0.549,0.726,1.23
CGTCAAAGTTCAACCAAGGTAACGTAAAGCACGC,0.703,2.22,0.566,0.664,3.1,5.55,4.15,4.39,1.73,5.25
CAAACTAGGTCACCGGATGGTCAAAGTCCGCATG,8.46,8.82,4.83,2.57,3.76,2.49,0.137,3.77,1.02,4.29
TGAATGAAGTTATAAGATCAGGGAACGTTGCAAA,-1.2,-0.333,0.559,0.214,-0.63,-0.502,-0.359,-0.42,0.115,-1.82
